# Measurements published in PubChem BioAssay (NCATS).
# Records with an inconclusive call do not appear. A call without a number means that no potency is given here. Activity calls are given as the source filed them. Calls follow the shape of the dose curve; as a rule, active = well fitted inhibition curve with a large enough effect; inconclusive = small, poorly fitted or top-dose-only effect; inactive = flat fitted curve, though single readings scatter.
# Biological target: Calcium and integrin-binding protein 1 (Homo sapiens) (UniProt Q99828)
# Sequence (Q99828 whole entry, looked up): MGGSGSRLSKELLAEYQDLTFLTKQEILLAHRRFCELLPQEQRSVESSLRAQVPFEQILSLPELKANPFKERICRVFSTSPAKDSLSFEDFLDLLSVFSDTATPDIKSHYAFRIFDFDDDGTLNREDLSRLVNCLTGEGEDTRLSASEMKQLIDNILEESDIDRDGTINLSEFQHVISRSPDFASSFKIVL
# Test: Primary qHTS for Identification of Calcium Integrin Binding Protein 1 (CIB1) Competitor (AID 1508620);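 also: GST tagged CIB1 binding a fluorescein labelled alphaIIb integrin peptide tracer; top concentration of the series differs between compounds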
# Conditions: CIB1-GST / FITC-alphaIIb peptide fluorescence polarization; series mostly up to 114 µM
# In short: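 CIB1-GST (1 uM final) and compound incubated 15 min at room temperature before adding FITC-alphaIIb peptide tracer (100 nM final). Competition for binding read by fluorescence polarization (ex 480, em 540) after another 15 min at room temperature.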
row,SMILES,Potency
1,Cc1ccnc(NC(=S)N2CCN(c3cc(Cl)cc(Cl)c3)CC2)c1,inactive
2,COc1cc(F)c(S(=O)(=O)N2CCCN(S(=O)(=O)c3ccc4c(c3)OCCO4)CC2)c(F)c1,inactive
3,COc1cccc(Cn2ncc3c4sc(B(O)O)cc4n(C)c3c2=O)c1,inactive
4,COc1cc(OC)cc(-c2nnc3n2N=C(c2cc(OC)ccc2OC)CS3)c1,inactive
5,CC(C)(C)OC(=O)NCC(=O)NNC(=O)c1cc2ccccc2[nH]1,inactive
6,CN(C)c1cccc(-c2cnc(N3CCC(C(N)=O)CC3)nc2)c1,inactive
7,Cc1cc2c(s1)c1cnn(Cc3cc(C(F)(F)F)cc(Cl)c3F)c(=O)c1n2C,inactive
8,CC(=O)Nc1sc2c(c1-c1cncnc1)CCNC2,inactive
9,N#Cc1cccc(Nc2ncc(-c3cccc4ccccc34)o2)c1,inactive
10,CCOc1cc(CCNC(=O)c2cc3sccc3n2Cc2ccccc2)cc(F)c1OCC,inactive
11,O=c1c2ccccc2nc2sc(NCc3ccc([S+](=O)([O-])c4ccccc4)cc3)nn12,inactive
12,COc1ccc(C(=O)Nc2ccc(-c3nc4ccccc4[nH]3)cc2)cc1OC,inactive
13,O=C(Cc1ccccc1)Nc1sc2c(c1C(=O)Nc1ccc(Cl)cc1)CCOC2,inactive
14,N#Cc1nc(Nc2ccc(Br)cc2)nc(NC2CCCC2)n1,inactive
15,O=C1c2ccccc2C(=O)N1c1cc(=O)c2ccccc2[nH]1,inactive
16,N#Cc1ccc(-c2ccc(CNc3ccc(N4CCN5CCCCC5C4)cc3)o2)cc1 (configuration not stated),inactive
17,CN1CCN(c2cc(-c3nc(Nc4ccc(F)c(F)c4)c4ccccc4n3)ccn2)CC1,inactive
18,Cc1cc(C)nc(NC(=S)N2CCN(c3ccccc3C#N)CC2)c1,inactive
19,NC(=O)C1CCN(c2nc(-c3cccc(F)c3)cs2)CC1,inactive
20,Cc1ccc(NC(=O)CN2C(=O)N/C(=C\c3cccn3-c3ccc([S+](N)(=O)[O-])cc3)C2=O)cc1,inactive
21,Cc1cc(NS(=O)(=O)c2cc3c(cc2F)NC(=O)CC3)ccc1F,inactive
22,CCOc1ccc(CCNC(=O)c2cc3sccc3n2CCN2CCN(C)CC2)cc1OCC,inactive
